# Source: PubChem
# Rows were chosen to be rich in hits. Some 0.99% of all compounds tested hit in one or more screens of this group.
# TRHR agonist = TRH receptor (human) agonism; 0.18% of 360,000 active; activation, % at 2 µM; P34981; AID 493084; TRHR cells, calcium flux fluo-8, FDSS agonist mode; in the data active means activation above about 30%; further: 0% is about no effect
# Target sequence (P34981 whole entry, looked up): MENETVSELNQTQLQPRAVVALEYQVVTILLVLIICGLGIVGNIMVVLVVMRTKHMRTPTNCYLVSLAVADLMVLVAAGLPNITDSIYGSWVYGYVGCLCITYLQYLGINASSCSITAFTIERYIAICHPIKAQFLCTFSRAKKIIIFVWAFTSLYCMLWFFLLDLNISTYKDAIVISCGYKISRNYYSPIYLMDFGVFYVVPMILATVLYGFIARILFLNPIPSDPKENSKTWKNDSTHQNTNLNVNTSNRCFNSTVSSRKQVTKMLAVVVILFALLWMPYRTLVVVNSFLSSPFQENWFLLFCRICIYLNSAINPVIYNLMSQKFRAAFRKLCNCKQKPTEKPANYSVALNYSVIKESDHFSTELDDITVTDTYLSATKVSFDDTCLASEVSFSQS
#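 TRHR-expressing cells, plated overnight in medium with 10% serum, were loaded with fluo-8 calcium dye at room temperature. After a 10 s baseline, library compound was pin-added and calcium release was recorded kinetically (ex 480/em 530) as agonist response.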
# TRPV1 ag = human TRPV1 agonism; TRPV1-expressing cells, Fluo-8 calcium influx, agonist mode; activation, % at 8.33 µM; 0.19% of 320,000 active; in the data active means activation above about 80%; inconclusive means between about 30% and that limit; further: 0% is about no effect
#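 TRPV1-expressing cells were cultured overnight at 35.5C and loaded with Fluo-8 calcium dye for 40 to 90 min at room temperature. After a 10 s baseline, compound was added and calcium influx was read kinetically for 3 min (ex 480/em 520 nm).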
# TRHR enhancer = allosteric enhancers of human TRH receptor | enhancement, % at 2 µM | AID 493056 | TRHR cells, fluo-8 calcium fluorescence, EC20 TRH enhancement | 0.66% of 360,000 active; in the data active means enhancement above about 30%; further: 0% is about no effect
#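 TRHR-expressing cells loaded with fluo-8 calcium dye were read kinetically (ex 480/em 530) during compound addition, then stimulated with an EC20 of TRH (10 nM final). Enhancement of the Gq-mediated intracellular calcium response was scored.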
# TRPV1 PAM = enhances activation of the human vanilloid receptor TRPV1. TRPV1-expressing cells, Fluo-8 calcium influx, capsaicin EC20 potentiation. potentiation, % at 8.33 µM. 0.02% of 320,000 active; in the data active means potentiation above about 80%; inconclusive means between about 30% and that limit; further: 0% is about no effect
#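 Fluo-8 calcium influx in TRPV1-expressing cells, kinetic read (ex 480/em 520 nm). Compound added and read 3 min for agonist activity, followed by capsaicin at EC20 final and 2 min further read for enhancement.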
# TRPML1 inh = blocks the human TRPML1 channel. Q9GZU1. TRPML1-inducible cells, Ca2+ dye fluorescence, FDSS; active compounds read low; inhibition of EC80 agonist-evoked calcium signal. activity change, negative = inhibition, % (test concentration not listed). 0.02% of 390,000 active; in the data active means activity change below about -50%; inconclusive means between about -30% and that limit;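 further: stimulus is agonist 54-4 at its EC80 concentration; on the % scale 0 is the no-effect control and ±100 the full control effect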
#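 Calcium fluorescence in TRPML1-DL cells induced overnight with Tet: a 110 s read after compound pin addition, then a 110 s antagonist read after challenge with 54-4 at 4 uM final (EC80).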
# TRPML1 ag = activates the human TRPML1 channel. Q9GZU1. TRPML1-expressing cells, Ca2+ dye fluorescence, FDSS. activation, % (concentration not given with the values). 0.12% of 410,000 active; in the data active means activation above about 50%; inconclusive means mostly about 30% to 49%; further: 0% is about no effect
#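 Kinetic FDSS Ca2+ read in Tet-induced TRPML1-DL cells (ABD Ca8 dye plus quencher, 45-90 min RT loading): baseline, then compound, then 110 s agonist window; EC80 agonist 54-4 at 4uM final added afterwards for a 110 s antagonist window.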
# Active calls of the source: *; ? = inconclusive; · = not tested or not shown.
SMILES,TRHR agonist,TRPV1 ag,TRHR enhancer,TRPV1 PAM,TRPML1 inh,TRPML1 ag
N#C/C(=C\c1coc2ccc(O)cc2c1=O)C(=O)Nc1nc2ccccc2s1,74*,?,16,-9,-22,72*
O=C(N/N=C\c1c(O)ccc2ccccc12)c1ccc(O)cc1,5,?,-4,1,34,0
CCc1ccc2oc(C(=O)Nc3cccc(C(F)(F)F)c3)cc(=O)c2c1,0,·,45*,·,6,-1
COc1ccc(N2CCN(CC(=O)Nc3c(C)cc(C)cc3C)CC2)cc1,-1,1,1,0,-11,0
CCNc1nc(N2CCOCC2)nc(N(c2ccccc2)c2ccccc2)n1,-1,-5,37*,1,-13,0
CCN(CC)S(=O)(=O)c1cc(NC(=O)c2ccc(Br)s2)ccc1C,2,83*,-23,-12,17,0
Cc1ccc(C(=O)NCCc2nnc3ccc(SCC(=O)N4CCCCC4)nn23)cc1,0,14,33*,-15,-15,0
Cc1cc(CNC(=O)C2CCC(=O)N(Cc3cccc(C(F)(F)F)c3)C2)no1 (configuration not stated),0,0,31*,2,9,0
O=C(N=c1ccn(-c2nc3ccccc3nc2NS(=O)(=O)c2ccccc2)cc1)c1ccccc1Cl,5,-4,39*,6,-10,9
Cc1ccc(C)c(NC(=O)Cc2coc3cc(C)cc(C)c23)c1,1,·,-3,·,-8,1
CCCC1=NN2C(=N)/C(=C\c3ccc(OCCOc4ccc(NC(C)=O)cc4)c(OC)c3)C(=O)N=C2S1,1,0,31*,-10,-5,0
Cc1ccc(C)n1-c1ncn[nH]1,0,3,30*,8,23,0
Cc1cccc(N2C(=O)c3cccc4c(N)ccc(c34)C2=O)c1,132*,148*,3,15,-10,104*
O=C(O)CCc1cc(F)c(S(=O)(=O)N2CCN(S(=O)(=O)c3ccc4c(c3)OCCO4)CC2)cc1F,-2,·,10,·,·,·
CC(C)(C)C(=O)Cn1ncc(Cl)c(Cl)c1=O,0,4,32*,-4,-6,0
Nc1cc(=O)[nH]c(=O)n1-c1ccc(Cl)cc1,0,-4,0,16,-77*,-1
CCOC(=O)N1N=C(c2ccc(OC)cc2)CC1(O)C(F)(F)F (configuration not stated),0,9,32*,-5,-10,1
CCOc1ccc(C(=O)NCC(=O)NCCOc2ccc(C)cc2)cc1,-1,3,2,2,-1,3
O=C(COc1ccc(C(=O)c2ccc(F)cc2)cc1)Nc1cccc(S(=O)(=O)N2CCOCC2)c1,·,·,·,·,13,1
COc1cccc(Nc2ncnc3c2cnn3-c2cccc(C)c2)c1,0,23,9,-24,10,0
CC12CCC(=O)N1C(C(=O)Nc1ccc(F)c(Cl)c1)CS2 (configuration not stated),0,4,35*,-18,15,1
COc1ccc(-c2cc3nc(C)cc(N)n3n2)cc1,0,3,30*,6,-12,2
Cc1ccc(-n2ncc(C(=O)N3CCN(c4cccc(C)c4)C(C)C3)c2C2CCN(C(=O)OC(C)(C)C)CC2)cc1 (configuration not stated),-1,·,8,·,-28,73*
COc1ccc(CCNc2oc(-c3ccccc3OC)nc2C#N)cc1,-1,1,-4,10,-7,3
CCOc1ccccc1CNc1nc2nc(C)c(CC(=O)OC)c(=O)n2[nH]1,0,·,-7,·,6,0
SMILES,TRHR agonist,TRPV1 ag,TRHR enhancer,TRPV1 PAM,TRPML1 inh,TRPML1 ag
NC(=O)c1oc2ccccc2c1NC(=O)CN1CCCCC1,0,4,-8,-10,-12,2
COc1ccc(/C=C/C(=O)Nc2ccc(N3CCOCC3)cc2)cc1,1,?,17,-14,-13,0
Cc1ccc(-c2nc(-c3cc4cc(Cl)ccc4oc3=O)sc2C)cc1,·,·,·,·,·,-1
CN(C)c1ccc2ccc3cccc4ccc1c2c34,·,·,·,·,·,29
COc1ccc(OC)c(C(c2nnnn2CCc2ccccc2)N2CCN(c3ccccc3)CC2)c1 (configuration not stated),23,22,-6,-2,-11,51*
COc1cccc(C=Nc2ccc(N3CCOCC3)cc2)c1O,-2,2,36*,6,·,·
O=C(CCSCc1ccc(Cl)cc1)NCCc1ccccc1,0,?,0,-6,0,0
COc1cc(OC)c(OC)cc1/C=C/c1cc[n+](C)c2ccccc12,·,·,·,·,·,-1
O=C(Nc1cccc(S(=O)(=O)N2CCOCC2)c1)C(c1ccccc1)N1CCCCC1 (configuration not stated),0,11,-9,17,3,2
CCCn1nnnc1NC(=O)c1cc(Br)ccc1OC,0,2,30*,-3,-3,0
S=c1[nH]nc(-c2ccncc2)n1/N=C/c1cn(-c2ccccc2)nc1-c1ccccc1,0,4,30*,3,5,-1
COc1ccc(CCNC(=O)CCCCn2c(=O)c3ccccc3n(Cc3cc(C)ccc3C)c2=O)cc1OC,-1,·,-1,·,17,0
O=C(COC(=O)/C=C/c1ccc(F)cc1)Nc1cccc(S(=O)(=O)N2CCCC2)c1,1,-1,-3,7,22,5
Cc1ccc(NC(=O)C(CC(C)C)NS(=O)(=O)c2ccc3c(c2)oc(=O)n3C)c(C)c1 (configuration not stated),1,·,20,·,5,0
Cc1cccc(N2CCN(S(=O)(=O)c3c(C)[nH]c(C)c3C(=O)N3CCCCC3)CC2)c1C,1,10,30*,3,-13,0
NC(=S)NNC(=O)C12CC3CC(CC(C3)C1)C2,32*,?,-10,-9,-5,17
O=C(Cn1cnc2nc3c(cc2c1=O)CCCC3)N1CCN(c2ccccc2)CC1,0,·,32*,·,-12,1
CC(=O)c1cccc(NC(=O)c2ccc3c(c2)CCCC3)c1,-1,87*,-2,-1,-12,0
N#Cc1ccccc1CN1C(=O)c2ccccc2Sc2ccc(C(=O)OCc3ccco3)cc21,1,·,-3,·,-11,2
Cc1cccc(Cn2nnc3ccccc32)c1O,0,16,-4,17,-6,-1
Cc1ccc(C)c(NC(=O)C(NS(=O)(=O)c2ccc3c(c2)CCC(=O)N3)c2ccccc2)c1 (configuration not stated),-1,·,5,·,-1,1
CCN1C(=O)c2ccccc2Sc2ccc(C(=O)NCCCN3CCOCC3)cc21,-1,3,32*,-2,-12,0
